# Data from PubChem BioAssay (NCI).
# The panel holds about 83,000 compounds, 20% with a hit somewhere; the sample as a whole holds those more often.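 Growth was measured after 48 h exposure to one concentration of compound in 96-well plates. Values under 10 count as active.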 A number with no mark means an inactive call. Calls of active or inactive are those of the source.
# Experiments:
# Assay in all cases: NCI-60 one-dose screen, 48 h (100 = growth as untreated, 0 = no growth, -100 = all killed)
# Conditions in all cases: 10 µM unless noted
# [1] = system: DU-145 prostate
# [2] = system: K-562 leukemia
# [3] = system: MDA-MB-231 breast
# [4] = system: RXF 393 renal
# [5] = system: SF-268 CNS
# [6] = system: SF-295 CNS
# [7] = system: SF-539 CNS
# [8] = system: UACC-257 melanoma
# [9] = system: M14 melanoma
# [10] = system: MALME-3M melanoma
SMILES,growth [1] [%],growth [2],growth [3],growth [4],growth [5] [%],growth [6],growth [7] [%],growth [8] [%],growth [9],growth [10]
OC(CSc1ccccc1)CN1CCN(c2ccc(Cl)cc2)CC1 (stereo not given),110,78.3%,94.7%,95.7%,103,94.3%,96.8,101,100%,–
CC(/C=N/NC(N)=S)Cc1ccc(C(C)C)cc1 (stereo not given),129,–,85.4%,69.2%,129,73.2%,59,69.9,74.2%,82.9%
O=C(c1ccccc1)c1ccc(O)c2ncccc12,–,15%,38.2%,41.8%,34.3,74.6%,21.6,17.3,35.5%,56.1%
Oc1ccc2c(c1)CCc1ccccc1-2,109,121%,111%,92.6%,92.1,96.3%,89.9,99.2,102%,–
CCCCCCCCCCCCSC(=N)N,42.8,-40.8% (active),-30.1% (active),21.5%,67.8,–,74.9,14,-5.2% (active),–
CCOC(=O)c1[nH]c(C#N)c(C(=O)OCC)c1C,106,–,102%,90.5%,111,89.3%,104,104,109%,109%
CCOC(=O)/C(=C\c1ccc2ccccc2c1)P(=O)(OCC)OCC,–,11.8%,16.3%,-23.4% (active),42.6,60.1%,28.9,63.8,31.7%,72.1%
CCCCC(CCc1ccc([N+](=O)[O-])cc1)(C(C)=O)C(=O)OCC (stereo not given),102,99.7%,98.2%,85.8%,95.9,99.2%,94.7,99.1,96.7%,–
O=C(c1ccc(O)c(Br)c1)c1ccc(O)c(Br)c1,87,–,101%,107%,90.6,118%,90.1,110,–,106%
CCOc1ccc(Nc2nc3c(s2)C(=O)c2ccccc2C3=O)cc1,–,37.2%,33.9%,105%,73,102%,108,94.7,85.9%,52.9%
CCOc1ccc(C(CN2CCOCC2)C(C)=O)cc1OC (stereo not given),–,45.5%,94.6%,85.8%,105,102%,89.6,90,93.8%,84%
CCc1oc2ccccc2c1C(=O)c1cc(Br)c(O)c(Br)c1,–,–,58.9%,51.6%,75.4,52.8%,65.5,66.2,49.7%,94.8%
NNc1cccc([N+](=O)[O-])c1,104,–,58.9%,122%,72.6,89.5%,100,99,99.9%,101%
O=C1C=Cc2ccccc2/C1=C/c1nc(-c2ccccc2)oc1O,–,96.8%,73.6%,101%,84.8,101%,87.7,105,93.5%,74.4%
CCN(CC)CCNc1ccc([N+](=O)[O-])c2sc3ccccc3c(=O)c12,–,10.2%,56.2%,5.72% (active),32.2,7.95% (active),21.9,29.3,34.1%,-8.2% (active)
Nc1cccc2cccc([N+](=O)[O-])c12,118,–,–,110%,109,95.6%,113,100,107%,111%
CC1=CC(=NC(=O)CBr)C=C/C1=N\S(=O)(=O)c1ccccc1,76.8,–,67.5%,82.4%,64.8,–,91.6,–,72.8%,21.9%
O=C(/C=C/c1ccccc1)c1ccccc1O,–,51.6%,91.5%,65.7%,85.2,94.8%,89.9,91.8,92.3%,97.2%
COc1ccc(C(OCC2OC(n3ccc(NC(=O)c4ccccc4)nc3=O)C(O)C2O)(c2ccccc2)c2ccccc2)cc1 (stereo not given),52.4,32.7%,58.2%,31%,54.2,41.7%,42.9,64.3,40.2%,–
